This passage reports PBM binding z-score results from the supplement of paper PMC6555819.

This test deals with VDR:RXRa (NR concentration 270 nM, RXRa partner concentration 90 nM). The test is described as follows: PBM binding z-score (relative to random genomic background probes); higher = stronger binding; sequences stand for … in GC…GCGATTGACAGCGTAGAATGAAGG
The protocol: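 Protein-binding microarray (Agilent 4x180K custom design, double-stranded 60-nt probes: 5' GC cap, 34-nt variable region, 24-nt constant primer region; full probe sequence given). Purified or IVT nuclear receptor:RXRα heterodimers (3:1 NR:RXRα, mostly 270:90 nM) or homodimers were incubated for 1 h in PBS with 2% milk and no ligand, then detected with Alexa488 antibodies. Fluorescence from o1-orientation probes (~5 replicates averaged) was converted to z-scores against 500 random hg19 background probes. Variable regions are seed direct-repeat (DR0–DR5) sites, all their single-nucleotide variants and half-site ablations.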
The sequence GCTTACGGGTAAAAGGTTATAGCATGAATAGAAT showed a PBM binding z-score of 1.57.
In turn, CCTAGTTGGTCAAGGTCACACTCGCTATAGGTAC showed a PBM binding z-score of 3.99.
With GATACAGGGTCAGCTAGAGGCCACAGTATGGAAA, the PBM binding z-score stood at 3.76.
With ACAAGCAGGCCAAGGGTCACTCAAGATTAGTCCG the figure was 2.94; with TCTTGTAGATCAAGCAGGTTATGAAAGCCTGAGT, 0.521; with CCTAGTCGGTCAAGGTCACACACGCTATAGGTAC, 4.29.
Sequence CCTAGTTGGTCAGGAGGTCAGACACCGGATATGA came in with a PBM binding z-score of 2.22.
As for CCTCGGAGGACAGACGGTCAGAGCTGTCCGCTTT, the PBM binding z-score is -0.53.
CGAACTAGGTTAAGGACAGTGAATCTCCGCACGC yielded a PBM binding z-score of -0.159.
CTAACTAGGTCATTGACAGGACAGTGAATAGTAA had a PBM binding z-score of 2.2.
With ACTCGGAGGAGAAAGGTCAGAGCTACGCCAGTGA the figure was 2.16.
With CAAACTAGGTCGAAGGTCAAAGTCGAGCCAACCA the figure was 4.45; with ATCTCTAGATAACCAAGTTCAGTGAATGCCGAAC, 1.16.
In turn, CCTACTGGGCCACGAAAGGTCATAGATTCAGTGA returned a PBM binding z-score of 3.89.
In turn, ACAGACAGGTGAGCGAAGGTAACTCAGCTGGACG yielded a PBM binding z-score of -0.641.
With TAATATAGGTAAAAGGTGAAAGTCGGTGTGGTAA the figure was 1.59.
The figure for TCATATAGGTAAACAGGTAAAAGTCCGTAAGTTA is 1.29; for GCGACTGGGGCAGCAGCAGGTTACCATAACTTAA it is -0.465.
Regarding TCTCGGAGGACACGAAAGGTCAGCGCTCGACATC, the PBM binding z-score was 3.67.
The sequence GATACAGGGTCAGCTAGAGGCTAGAGTATGGAAA showed a PBM binding z-score of 2.67.
For CAAACTGGGTCAAGAGGTCAAAGTCCGCTTCCCG, the PBM binding z-score was 6.19.
TCTAGCAGGCCAGAGGGTCACCCAAGAGGTACGG gave a PBM binding z-score of 1.71.
The figure for ATCTCTAGGTAACCAAGTTCAGGGAATGCCGAAC is 3.85.
GGAACGAGGGCAAAGTGGATAGCATCTGTCGACG yielded a PBM binding z-score of 1.08.
Turning to AGTCAAAGTTCAGGACGAGTTAACGTAAAGCACG, the PBM binding z-score was 2.96.
CGAACGAGGGCAAGAGTTGATAGCAAATGCCGAT displayed a PBM binding z-score of 0.703.
As for ATCTCTAGGTAAGACTCAGTTCAGTGACGAACGC, the PBM binding z-score was 0.924.
With CAGCCTAGGTCAGGGCCAGTTTAGGAGGAACGTT the figure was 0.723; with CCGACTGGGGCAGAAAGGTTAGCATACCATCCGG, 0.00712.
As for TCTATTAGTTGATGGGCAACCGACGAGTCCGTTT, the PBM binding z-score was found to be 0.542.
Take CAAACTAGGTCAAGAGGTCAAAGTACGCTTCCCG: the PBM binding z-score came out at 6.22.
TCTGGGAGGACACGAAAGGTCAGAGCTCGACATC gave a PBM binding z-score of 3.35.
CCTAGCAGGCCAGGGTCACTCAAGCATTTCGCTT showed a PBM binding z-score of 2.48.
The figure for CGAACTAGGGCATCCAGGACAGTGAATACATTGA is 0.492; for CCTGCTAGGTCAATGGTCGGCTAAAGCAGCTCGC it is 1.07.
Sequence CGTCCAAGGTCAGAGAGGTCAGTCAATGCCGAGT displayed a PBM binding z-score of 7.68.
TCTCGGAGGACACGAAGGTCAGAGCTTTCCAGAG returned a PBM binding z-score of 2.3.
AGTCAAAGTTCACTAGGTCACGTAAGATTCAGCT gave a PBM binding z-score of 5.1.
With GCAGACAGGTGTAACGCAGGTAACTCAGGGTGGC, the PBM binding z-score is -0.647.
The sequence GGTACGAGGGCATTCGAGTTGATAGCATGGCGAT returned a PBM binding z-score of 3.71.
